Source: the supplement of paper PMC4466140

Molecular target: AgAbp1
Test: SPOT peptide array binding signal intensity (averaged, normalized) (arbitrary units (background-subtracted, floor 0; scale differs between SH3 domains)); higher = stronger binding of the SH3 domain to the peptide
Outline: (§1)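 GST-SH3 fusions from four yeast species, purified on glutathione Sepharose, were incubated at 10 μg/ml overnight at 4°C on membranes of synthetic 15-mer peptides in which cysteines were replaced with serines. Binding signal is the normalized, background-subtracted spot intensity averaged over replicates, in domain-specific arbitrary units.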

Question: How did the “SPOT peptide array binding signal intensity” value turn out when ATNVPVAPPPPPASL was run?
Answer: The value was at most 0.

Molecular target: AgBbc1
Test: as above
Outline: as §1

Question: With ATNVPVAPPPPPASL as the binder, how does the “SPOT peptide array binding signal intensity” value read?
Answer: Its value is 2.75.

Molecular target: AgBem1-D1
Test: as above
Outline: as §1

Question: For ATNVPVAPPPPPASL, which “SPOT peptide array binding signal intensity” value is on record?
Answer: The value was at most 0.

Molecular target: AgBzz1-D1
Test: as above
Outline: as §1

Question: How did the “SPOT peptide array binding signal intensity” value turn out when ATNVPVAPPPPPASL was run?
Answer: Its value is 1.

Molecular target: AgBzz1-D2
Test: as above
Outline: as §1

Question: ATNVPVAPPPPPASL was tested. Which “SPOT peptide array binding signal intensity” value did it give?
Answer: The value was at most 0.

Molecular target: AgCyk3
Test: as above
Outline: as §1

Question: Which “SPOT peptide array binding signal intensity” value does the source give for ATNVPVAPPPPPASL here?
Answer: Its value is 2.

Molecular target: AgFus1
Test: as above
Outline: as §1

Question: ATNVPVAPPPPPASL was tested. Which “SPOT peptide array binding signal intensity” value did it give?
Answer: The value was at most 0.

Molecular target: AgHof1
Test: as above
Outline: as §1

Question: For ATNVPVAPPPPPASL, which “SPOT peptide array binding signal intensity” value is on record?
Answer: The value was 3.

Molecular target: AgHse1
Test: as above
Outline: as §1

Question: How did the “SPOT peptide array binding signal intensity” value turn out when ATNVPVAPPPPPASL was run?
Answer: The value was 27.

Molecular target: AgLsb1
Test: as above
Outline: as §1

Question: Which “SPOT peptide array binding signal intensity” value does the source give for ATNVPVAPPPPPASL here?
Answer: The value was at most 0.

Molecular target: AgLsb4
Test: as above
Outline: as §1

Question: With ATNVPVAPPPPPASL as the binder, how does the “SPOT peptide array binding signal intensity” value read?
Answer: Its value is at most 0.

Molecular target: AgMyo5
Test: as above
Outline: as §1

Question: With ATNVPVAPPPPPASL as the binder, how does the “SPOT peptide array binding signal intensity” value read?
Answer: Its value is 468.

Molecular target: AgNbp2
Test: as above
Outline: as §1

Question: Which “SPOT peptide array binding signal intensity” value does the source give for ATNVPVAPPPPPASL here?
Answer: Its value is at most 0.

Molecular target: AgRvs167
Test: as above
Outline: as §1

Question: Which “SPOT peptide array binding signal intensity” value does the source give for ATNVPVAPPPPPASL here?
Answer: The value was at most 0.

Molecular target: AgSho1
Test: as above
Outline: as §1

Question: For ATNVPVAPPPPPASL, which “SPOT peptide array binding signal intensity” value is on record?
Answer: The value was at most 0.

Molecular target: AgSla1-D1-D2
Test: as above
Outline: as §1

Question: How did the “SPOT peptide array binding signal intensity” value turn out when ATNVPVAPPPPPASL was run?
Answer: The value was 4.5.

Molecular target: AgSla1-D3
Test: as above
Outline: as §1

Question: How did the “SPOT peptide array binding signal intensity” value turn out when ATNVPVAPPPPPASL was run?
Answer: Its value is at most 0.

Molecular target: CaAbp1-D1
Test: as above
Outline: as §1

Question: Which “SPOT peptide array binding signal intensity” value does the source give for ATNVPVAPPPPPASL here?
Answer: The value was at most 0.

Molecular target: CaAbp1-D2
Test: as above
Outline: as §1

Question: How did the “SPOT peptide array binding signal intensity” value turn out when ATNVPVAPPPPPASL was run?
Answer: Its value is at most 0.

Molecular target: CaBbc1
Test: as above
Outline: as §1

Question: With ATNVPVAPPPPPASL as the binder, how does the “SPOT peptide array binding signal intensity” value read?
Answer: Its value is at most 0.

Molecular target: CaBem1-D1
Test: as above
Outline: as §1

Question: ATNVPVAPPPPPASL was tested. Which “SPOT peptide array binding signal intensity” value did it give?
Answer: Its value is at most 0.

Molecular target: CaBzz1-D1
Test: as above
Outline: as §1

Question: ATNVPVAPPPPPASL was tested. Which “SPOT peptide array binding signal intensity” value did it give?
Answer: The value was 23.

Molecular target: CaBzz1-D2
Test: as above
Outline: as §1

Question: For ATNVPVAPPPPPASL, which “SPOT peptide array binding signal intensity” value is on record?
Answer: Its value is 0.25.

Molecular target: CaCyk3
Test: as above
Outline: as §1

Question: ATNVPVAPPPPPASL was tested. Which “SPOT peptide array binding signal intensity” value did it give?
Answer: The value was 4.

Molecular target: CaFus1
Test: as above
Outline: as §1

Question: With ATNVPVAPPPPPASL as the binder, how does the “SPOT peptide array binding signal intensity” value read?
Answer: The value was at most 0.

Molecular target: CaHof1
Test: as above
Outline: as §1

Question: For ATNVPVAPPPPPASL, which “SPOT peptide array binding signal intensity” value is on record?
Answer: Its value is 1.

Molecular target: CaHse1
Test: as above
Outline: as §1

Question: For ATNVPVAPPPPPASL, which “SPOT peptide array binding signal intensity” value is on record?
Answer: Its value is 0.5.

Molecular target: CaLsb1
Test: as above
Outline: as §1

Question: How did the “SPOT peptide array binding signal intensity” value turn out when ATNVPVAPPPPPASL was run?
Answer: The value was at most 0.

Molecular target: CaLsb4
Test: as above
Outline: as §1

Question: With ATNVPVAPPPPPASL as the binder, how does the “SPOT peptide array binding signal intensity” value read?
Answer: Its value is at most 0.

Molecular target: CaMyo5
Test: as above
Outline: as §1

Question: With ATNVPVAPPPPPASL as the binder, how does the “SPOT peptide array binding signal intensity” value read?
Answer: The value was 13.8.

Molecular target: CaNbp2
Test: as above
Outline: as §1

Question: For ATNVPVAPPPPPASL, which “SPOT peptide array binding signal intensity” value is on record?
Answer: The value was 18.

Molecular target: CaRvs167
Test: as above
Outline: as §1

Question: With ATNVPVAPPPPPASL as the binder, how does the “SPOT peptide array binding signal intensity” value read?
Answer: The value was at most 0.

Molecular target: CaRvs167-3
Test: as above
Outline: as §1

Question: ATNVPVAPPPPPASL was tested. Which “SPOT peptide array binding signal intensity” value did it give?
Answer: The value was 6.5.

Molecular target: CaSho1
Test: as above
Outline: as §1

Question: Which “SPOT peptide array binding signal intensity” value does the source give for ATNVPVAPPPPPASL here?
Answer: Its value is at most 0.

Molecular target: CaSla1-D1-D2
Test: as above
Outline: as §1

Question: How did the “SPOT peptide array binding signal intensity” value turn out when ATNVPVAPPPPPASL was run?
Answer: The value was at most 0.

Molecular target: CaSla1-D3
Test: as above
Outline: as §1

Question: With ATNVPVAPPPPPASL as the binder, how does the “SPOT peptide array binding signal intensity” value read?
Answer: Its value is at most 0.

Molecular target: ScAbp1
Test: as above
Outline: as §1

Question: With ATNVPVAPPPPPASL as the binder, how does the “SPOT peptide array binding signal intensity” value read?
Answer: Its value is 1.
